# Screening results: PubChem BioAssay, several laboratories
# TMEM16A act: TMEM16A chloride channel activators or potentiators, primary screen, cell-based, HTS; HEK293 TMEM16A/YFP-H148Q/I152L, iodide quench fluorescence; stronger effect = lower value; Anoctamin-1 (Mus musculus), Q8BHY3; 0.3% of 340,000 active; B-score at 10 µM;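 active = fluorescence-ratio B-score plate-corrected deviation score at least 3 library SD below zero, with starting fluorescence score within 5 deviations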;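 also: channel opened by trigger with iodide after compound preincubation; score built on the fluorescence ratio of max minus min over baseline; more negative score means more quench and so TMEM16A activation or potentiation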
# Target sequence (Q8BHY3 whole entry, looked up): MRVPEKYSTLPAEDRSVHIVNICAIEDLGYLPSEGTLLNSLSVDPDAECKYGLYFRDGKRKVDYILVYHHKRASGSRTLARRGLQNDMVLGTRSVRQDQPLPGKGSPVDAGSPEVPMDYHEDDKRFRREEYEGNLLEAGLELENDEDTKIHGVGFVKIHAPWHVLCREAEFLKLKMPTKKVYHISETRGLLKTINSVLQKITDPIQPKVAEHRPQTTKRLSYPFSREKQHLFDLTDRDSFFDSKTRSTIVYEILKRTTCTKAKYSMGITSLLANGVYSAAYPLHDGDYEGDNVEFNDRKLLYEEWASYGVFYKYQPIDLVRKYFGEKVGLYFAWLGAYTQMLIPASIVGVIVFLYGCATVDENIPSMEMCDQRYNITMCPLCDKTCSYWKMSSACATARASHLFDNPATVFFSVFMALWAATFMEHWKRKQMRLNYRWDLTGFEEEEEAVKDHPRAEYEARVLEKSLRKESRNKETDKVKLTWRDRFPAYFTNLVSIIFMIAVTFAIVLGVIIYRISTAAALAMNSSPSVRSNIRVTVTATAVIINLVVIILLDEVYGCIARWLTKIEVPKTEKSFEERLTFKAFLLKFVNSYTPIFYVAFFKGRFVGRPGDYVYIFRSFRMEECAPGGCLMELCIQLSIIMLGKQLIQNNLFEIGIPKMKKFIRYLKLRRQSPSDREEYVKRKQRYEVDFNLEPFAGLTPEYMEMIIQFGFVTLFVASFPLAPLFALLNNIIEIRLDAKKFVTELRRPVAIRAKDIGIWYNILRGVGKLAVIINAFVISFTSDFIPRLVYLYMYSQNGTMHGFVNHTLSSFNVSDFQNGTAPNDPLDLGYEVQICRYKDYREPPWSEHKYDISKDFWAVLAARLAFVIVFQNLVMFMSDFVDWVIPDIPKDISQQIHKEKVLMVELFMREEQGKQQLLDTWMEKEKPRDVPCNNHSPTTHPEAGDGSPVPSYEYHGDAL
# CRFR2-BP ag: agonists of CRF-BP/CRF-R2 complex, primary screen, cell-based, HEK293, calcium dye fluorescence, uHTS; CRF-binding protein / CRF receptor 2 complex (human); activation, % at 13.2 µM; 0.46% of 350,000 active; calcium dye fluorescence (FLIPR); percent of saturating CRF peptide response; AID 588473, 2011;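 active = activation of at least 50%, plus an integration ratio under a set limit after plate pattern correction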;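 also: plate controls were neutral control wells without compound for no effect and CRF at EC100 for full effect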
# ANO1 block: TMEM16A chloride channel inhibitors, primary screen, cell-based, HTS | Anoctamin-1 (Mus musculus), Q8BHY3 | HEK293 TMEM16A/YFP iodide influx fluorescence, ionomycin | normalized B-score (activity score, 25-100; higher = stronger inhibition) at 10 µM | 1.2% of 310,000 active;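 active = ratio plate-corrected score three or more library SD toward inhibition, starting fluorescence score within five deviations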;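 also: score derived from kinetic fluorescence span divided by baseline fluorescence per well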
# CRFBP-R2 block: antagonists of CRF-BP/CRF-R2 complex, primary screen, cell-based, HEK293, calcium dye fluorescence, uHTS | inhibition, % at 11.8 µM | AID 588475, 2011 | CRF-induced calcium fluorescence | 0.59% of 350,000 active;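 active = inhibition of the ligand-induced calcium signal above about 50% at the single tested concentration, limit read from the data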
# MPTP inh: mitochondrial permeability transition pore inhibitors, primary screen, biochemical, isolated mouse mitochondria, absorbance. inhibition, % at 10 µM. 1.4% of 360,000 active. Ca2+ swelling absorbance, 30 min;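 active = inhibition of 50% or more, scaled per plate between neutral and stimulator controls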;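 also: 0% = DMSO wells given calcium and 100% = 1 mM EGTA wells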
# NR3A LBD binder: binders of NR3A ligand-binding domain, primary screen, biophysical, differential scanning fluorimetry, uHTS | Glutamate receptor ionotropic, NMDA 3A (GRIN3A) ligand-binding domain | NR3A LBD differential scanning fluorimetry, Tm shift; 0% = protein alone, 100% = glycine-bound protein | Tm shift relative to glycine control, % at 25 µM | 2.5% of 340,000 active | AID 1259313, 2017;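 active = melting temperature shift of at least 10% of the positive control shift, at one fixed dose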
# TMEM16A reconf: TMEM16A chloride channel inhibitors, confirmation, cell-based, re-confirmation; HEK293 TMEM16A/YFP-H148Q, iodide quench fluorescence; ionomycin added to raise cell calcium; shares compounds with ANO1 block; 39% of 2,300 active; inhibition, % at 10 µM;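 active = mean duplicate percent inhibition, scaled so buffer wells are 0 and the reference blocker 100, over three buffer SD above buffer mean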
# TMEM16A Ca cntr: calcium mobilization in TMEM16A/YFP HEK293 cells, confirmation, counter-screen for TMEM16A inhibitor project. shares compounds with ANO1 block. Fluo4 calcium mobilization. calcium response (% of ionomycin), % at 10 µM. 2% of 2,300 active;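 active = duplicate-averaged calcium signal over 20% of the ionomycin maximum, relative to buffer baseline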;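 also: each well's signal is peak minus trough fluorescence divided by its pre-addition baseline; 0% = buffer wells and 100% = ionomycin wells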
# Parental YFP cnt: iodide YFP quench changes in parental YFP-HEK293, counter-screen for TMEM16A inhibitor project, cell-based | 2,300 tested, under 10 active | AID 652233, 2013 | YFP ratio F(max-min)/F0 at 10 µM | shares compounds with ANO1 block | ionomycin;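 active = yellow fluorescent protein signal ratio exceeding the buffer control mean by over 5 SD of those controls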;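 also: ratio is mean of duplicate wells from kinetic YFP trace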
# ClC-1 inh: ClC-1 chloride channel inhibition, selectivity assay for TMEM16A inhibitor project, cell-based, voltage-dependent ClC-1 | shares compounds with ANO1 block | CHO ClC-1-YFP, iodide influx fluorescence quench; iodide control reads 0, buffer control 100 | ratio percent, % at 10 µM | 2,300 tested, under 10 active;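 active = duplicate-mean ratio percent above the mean of iodide-only control wells, which defines zero, plus 5 of their SD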;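 also: higher percent means stronger block of ClC-1 iodide influx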
# Rh123 counter: fluorescence retest of MPTP screen hits in isolated mitochondria, single concentration. shares compounds with MPTP inh. 78% of 5,000 active. inhibition, % at 10 µM. membrane potential, Rhodamine 123 fluorescence; in the data active = inhibition above about 22%;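 also: 0% = DMSO vehicle and 100% = positive control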
# MPTP abs DR: mitochondrial permeability transition pore inhibitors, dose response, biochemical, absorbance, uHTS hits; shares compounds with MPTP inh; isolated mitochondria swelling; IC50, µM; 58% of 780 active; AID 651561, 2012; in the data active = IC50 below about 20 µM
# MPTP cs DR: fluorescent counter-screen in isolated mitochondria, dose response, counter-screen for MPTP inhibitor project, biochemical, fluorescence, uHTS hits | shares compounds with MPTP inh | isolated mitochondria counterscreen, fluorescence read-out | IC50, µM | 49% of 780 active | AID 651564, 2012; in the data active = IC50 below about 80 µM
# Active calls of the source: *; i = inactive; . = no result given; ! = a repeat was not active. Most compounds without a hit are left out; they make up all but 5.1% or so of the library.
SMILES,TMEM16A act,CRFR2-BP ag,ANO1 block,CRFBP-R2 block,MPTP inh,NR3A LBD binder,TMEM16A reconf,TMEM16A Ca cntr,Parental YFP cnt,ClC-1 inh,Rh123 counter,others
COC(=O)c1ccc(NC(=O)NCCCl)cc1,i,0.3,i,3.8,-1.3,1.2,.,.,.,.,.,
Cc1ccc(Cl)cc1N1CCN(C(=O)c2cc3c(=O)[nH]c4ccccc4c3n2C)CC1,i,-0.3,25*,-13.0,56.6*,-2.5,37.5%*,i,-0.975,-31.5,-4.3,MPTP abs DR=>100;MPTP cs DR=>80
Cc1cc(C(=O)CSc2nc3ccccc3[nH]2)c(C)n1CC1CCCO1 (stereo unspecified),i,2.8,25*,-37.1,71.4*,2.0,i,i,-1.17,-29.5,84.8*,
N#Cc1ccc(COc2cccc3cccnc23)cc1,i,-1.4,i,4.1,-1.2,-0.7,.,.,.,.,.,
Cn1c(=O)c2c(nc(CN3CCN(C(=O)c4ccco4)CC3)n2CC(=O)C(C)(C)C)n(C)c1=O,i,1.1,i,3.1,-1.5,-0.6,.,.,.,.,.,
COc1ccc(NC(=O)C2=C(C)NC(=S)NC2c2ccc(O)c(OC)c2)cc1 (stereo unspecified),i,0.6,i,-1.5,-0.3,2.4,.,.,.,.,.,
Cc1ccc2oc(=O)c(/C=C(\O)CC(C)C)nc2c1,i,0.6,i,-36.6,0.2,4.2,.,.,.,.,.,
CCOC(=O)c1ccc(-n2[nH]c(-c3ccccc3)cc2=O)cc1,i,-1.5,100*,11.2,88.4*,-4.6,i,i,-0.889,-4.0,78.6*,
COC(=O)c1c(C)oc2ccc(NS(=O)(=O)c3cccs3)cc12,i,-1.0,100*,5.0,92.5*,-2.6,31.0%*,i,-1.03,-17.5,57.3*,
COc1ccc(NC(=O)c2cccnc2C(=O)O)c(OC)c1,i,-0.8,i,-3.8,-1.7,-0.1,i,i,-1.27,-10.5,.,
CCCCn1c(SCC(=O)c2ccc(O)c(O)c2)nc2ccsc2c1=O,i,-2.1,100*,-38.8,51.5*,24.9*,49.0%*,i,-1.03,-17.5,29.6*,
COc1ccc(Br)cc1/C(C)=N/NC1=NCCN1,i,8.5,100*,-56.8,105.0*,-1.4,19.5%*,i,-0.858,-10.0,30.7*,
COC(=O)c1ccccc1NC(=O)CSc1nncn1-c1ccccn1,i,-0.7,i,-7.8,-0.5,-2.0,.,.,.,.,.,
COC(=O)c1c(NC(=O)c2ccc(OC(C)C)cc2)sc2c1CC(C)(C)NC2(C)C,i,-0.4,100*,-13.0,86.9*,3.1,i,i,-0.904,-7.0,1.8,MPTP abs DR=>100;MPTP cs DR=55.8*
O=C(Cn1cnc2c(NCc3ccccc3)ncnc21)NCCc1cc2ccccc2[nH]1,.,4.8,.,10.5,1.1,-1.2,.,.,.,.,.,
CCOC(=O)N1CCN(C(=O)C[C@@H]2C[C@@]3(C(=O)OC)CCCCC=C3N(Cc3ccccc3)C2=O)CC1,.,.,.,.,0.9,.,.,.,.,.,.,
Cc1ccc(S(=O)(=O)N2CCN(C(=O)N3CCCCC3)CC2)c(C)c1,.,-1.5,.,-30.5,0.1,.,.,.,.,.,.,
COc1ccc(C(=O)N/C(=C\c2cn(C)c3ccccc23)C(=O)N2CCN(C)CC2)cc1OC,i,0.1,i,10.2,-1.5,-1.5,.,.,.,.,.,
CC(C)CN1C(=O)c2ccc(C(=O)Nc3ccncc3)cc2C1=O,i,0.6,25*,1.3,60.0*,0.0,27.0%*,i,-0.994,-18.0,70.3*,
Cc1ccc(C(=O)NCC(=O)N2CCN(c3cccc(Cl)c3)CC2)s1,i,-2.2,.,3.8,0.1,-0.5,.,.,.,.,.,
Cc1ccc2[nH]c3c(NCc4ccco4)ncnc3c2c1,i,-2.8,25*,-2.9,59.9*,-2.4,22.0%*,i,-1.13,-20.0,84.7*,
c1ccc(CNc2ncnc3ccccc23)cc1,i,3.3,25*!,12.8,83.6*,-1.9,i,i,-1.17,-17.0,58.5*,
Fc1nc(F)c(F)c(NCCCNc2c(F)c(F)nc(F)c2F)c1F,i,-2.6,100*,24.0,92.6*,3.3,51.5%*,i,-0.998,-27.5,94.5*,
c1coc(CNc2nc3nonc3nc2NCc2ccco2)c1,i,3.0,25*,10.2,96.0*,-2.6,i,i,-0.89,-12.5,94.8*,
COc1ccc(S(=O)(=O)Nc2ccccc2C(=O)Nc2nc(-c3ccc(F)cc3)cs2)cc1OC,i,47.7,100*,46.7,96.6*,26.1*,50.5%*,i,-1.07,-12.0,42.3*,
O=C(NC1CCCCCC1)C1CCN(S(=O)(=O)c2ccc(F)cc2)CC1,i,8.9,i,-8.1,0.2,0.7,.,.,.,.,.,
CCOC(=O)NC(Nc1nnc(SCC)s1)(C(F)(F)F)C(F)(F)F,i,-2.2,i,24.4,-0.1,0.5,.,.,.,.,.,
